Measured values published in PubChem BioAssay (Tox21).
Records with an inconclusive call do not appear. Where a call stands in place of a potency, no number is given. The source made the active and inactive calls. Unless noted, calls come from the whole dose curve; as a rule, active = well fitted curve in the direction sought with a large enough effect in the repeat runs; inconclusive = weak or mixed curves; inactive = no such curve, though single readings can be large; an effect the other way counts as inactive or inconclusive.

How the values were obtained:
[1] = qHTS assay to identify small molecule antagonists of the glucocorticoid receptor (GR) signaling pathway - cell viability counter screen (AID 720693); note: nearly all actives have a fitted effect of over 55% in size
[2] = qHTS assay for identifying genotoxic compounds that show differential cytotoxicity against isogenic chicken DT40 cell lines with known DNA damage response pathways - wild type cell line (AID 743012); note: nearly all actives have a fitted effect of over 60% in size; note: potency is the fitted concentration of half-maximal effect
Outline: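 300 wt DT40 cells/well; cpd (DMSO) pintool-transferred after ~0.5 h at 37 C/5% CO2; 40 h incubation; CellTiter-Glo added, 30 min RT; luminescence read.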

[3] = qHTS assay for identifying genotoxic compounds that show differential cytotoxicity against isogenic chicken DT40 cell lines with known DNA damage response pathways - Rev3 mutant cell line (AID 743014); note: nearly all actives have a fitted effect of over 55% in size; note: potency is the fitted concentration of half-maximal effect
[4] = qHTS assay for identifying genotoxic compounds that show differential cytotoxicity against isogenic chicken DT40 cell lines with known DNA damage response pathways - Rad54/Ku70 mutant cell line (AID 743015); note: nearly all actives have a fitted effect of over 60% in size; note: potency is the fitted concentration of half-maximal effect
[5] = biological target: Androgen receptor (Homo sapiens) (UniProt P10275); experiment: qHTS assay to identify small molecule antagonists of the androgen receptor (AR) signaling pathway (AID 743035; active = well fitted inhibition curve with a large enough effect in the signal ratio in the repeat runs, not every such curve was filed as active; the % refers to the signal ratio)
Outline: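 In this cell-based reporter screen, compounds were tested in concentration series against R1881-activated HEK293 cells expressing beta-lactamase under UAS control; after 16 h at 37C, FRET substrate was added and fluorescence read 2 h later.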

[6] = biological target: Androgen receptor (Homo sapiens) (UniProt P10275); experiment: qHTS assay to identify small molecule agonists of the androgen receptor (AR) signaling pathway (AID 743036; active = well fitted activation curve with a large enough effect in the signal ratio in the repeat runs, with a control signal flat, not every such curve was filed as active; the % refers to the signal ratio)
Outline: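 Agonist activity was scored by beta-lactamase reporter fluorescence in stably transfected HEK293 cells exposed to compounds for 16 h at 37C and 5% CO2. Substrate loading took 2 h at room temperature.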

[7] = biological target: Androgen receptor (Homo sapiens) (UniProt P10275); experiment: qHTS assay to identify small molecule agonists of the androgen receptor (AR) signaling pathway using the MDA cell line (AID 743040; note: nearly all actives have a fitted effect of over 20% in size)
Outline: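 Luciferase agonist assay: 16 h compound exposure at 37C without CO2 in MDA-kb2 AR-luc cells, whose MMTV promoter responds to both AR and GR. Luminescence measured after 30 min room-temperature incubation with ONE-Glo.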

[8] = qHTS assay to identify small molecule antagonists of the androgen receptor (AR) signaling pathway using the MDA cell line - cell viability counter screen (AID 743041; note: nearly all actives have a fitted effect of over 45% in size; note: potency is the fitted concentration of half-maximal effect)
Outline: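 Viability read by CellTiter-Fluor fluorescence in the same wells as the antagonist screen, added after 15.5 h of a 16 h, 37C exposure. Human breast carcinoma MDA-kb2 AR-luc cells, compounds co-dosed with agonist R1881.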

[9] = biological target: Androgen receptor (Homo sapiens) (UniProt P10275); experiment: qHTS assay to identify small molecule antagonists of the androgen receptor (AR) signaling pathway using the MDA cell line (AID 743042; note: nearly all actives have a fitted effect of over 55% in size; note: potency is the fitted concentration of half-maximal effect)
Outline: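 Antagonist mode: compounds plus R1881 agonist added to MDA-kb2 AR-luc cells, incubated 16 h at 37C. Luciferase reporter luminescence quantified, with multiplexed CellTiter-Fluor readout for cell viability.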

[10] = qHTS assay to identify small molecule antagonists of the thyroid receptor (TR) signaling pathway - cell viability counter screen (AID 743064); note: nearly all actives have a fitted effect of over 50% in size; note: potency is the fitted concentration of half-maximal effect
Outline: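 Same-well viability check: GH3.TRE-Luc cells stimulated with 1 nM T3 alongside test compound for 23.5 h, followed by CellTiter-Fluor fluorescence.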

[11] = qHTS assay to identify small molecule antagonists of the thyroid receptor (TR) signaling pathway (AID 743065); note: nearly all actives have a fitted effect of over 55% in size; note: potency is the fitted concentration of half-maximal effect
Outline: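 Antagonism measured as loss of luciferase signal in GH3 cells stably carrying a TRE-luciferase reporter, co-treated with compound and T3 (1 nM final) for 23.5 h at 37 C. Viability was read in the same well by CellTiter-Fluor.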

[12] = tested on: thyroid hormone receptor (rat, GH3 cells); experiment: qHTS assay to identify small molecule agonists of the thyroid receptor (TR) signaling pathway (AID 743066; calls by dose curve)
[13] = qHTS assay to identify small molecule antagonists of the estrogen receptor alpha (ER-alpha) signaling pathway - cell viability counter screen (AID 743074; calls by dose curve;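 note: HEK293 cells carrying ER-alpha-UAS-bla reporter stimulated with 17beta-estradiol; nearly all actives have a fitted effect of over 45% in size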)
[14] = qHTS assay to identify small molecule antagonists of the estrogen receptor alpha (ER-alpha) signaling pathway using the BG1 cell line - cell viability counter screen (AID 743081);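 note: compound given together with 17beta-estradiol as the ER stimulus; nearly all actives have a fitted effect of over 45% in size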; note: potency is the fitted concentration of half-maximal effect
Aromatase (Homo sapiens) = Aromatase (Homo sapiens) (UniProt P11511); experiment: qHTS assay to identify aromatase inhibitors (AID 743083); note: nearly all actives have a fitted effect of over 55% in size
[15] = qHTS assay to identify small molecule antagonists of the androgen receptor (AR) signaling pathway - cell viability counter screen (AID 743033; note: nearly all actives have a fitted effect of over 45% in size)
[16] = biological target: Estrogen receptor (Homo sapiens) (UniProt P03372); experiment: qHTS assay to identify small molecule antagonists of the estrogen receptor alpha (ER-alpha) signaling pathway (AID 743069; active = well fitted curve in the direction sought with a large enough effect in the signal ratio in the repeat runs, not every such curve was filed as active; the % refers to the signal ratio)
Outline: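 Antagonist mode: compounds in DMSO were co-added with 17beta-estradiol to ER-alpha-bla HEK293 cells (2% charcoal-stripped serum) and left 18 h at 37C. Reporter inhibition was measured as FRET fluorescence after 2 h LiveBLAzer substrate at room temperature.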

[17] = biological target: Estrogen receptor (Homo sapiens) (UniProt P03372); experiment: qHTS assay to identify small molecule agonists of the estrogen receptor alpha (ER-alpha) signaling pathway (AID 743075; calls by dose curve;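 note: HEK293 GripTite cells with ER-alpha and UAS-driven beta-lactamase reporter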)
[18] = biological target: Estrogen receptor (Homo sapiens) (UniProt P03372); experiment: qHTS assay to identify small molecule agonists of the estrogen receptor alpha (ER-alpha) signaling pathway using the BG1 cell line (AID 743079); settings: BG1Luc4E2 cells, ERE-luciferase agonist, 22 h; activation: at 70.3 µM (top of the series); note: nearly all actives have a fitted effect of over 20% in size
[19] = qHTS assay to identify small molecule antagonists of the estrogen receptor alpha (ER-alpha) signaling pathway using the BG1 cell line (AID 743080; calls by dose curve;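 note: BG1 cells stimulated with 17beta-estradiol alongside compound; nearly all actives have a fitted effect of over 25% in size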)
Outline: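 Readout is ONE-Glo luminescence, taken 30 min at room temperature after reagent addition, preceded by a CellTiter-Fluor viability read; BG1-Luc-4E2 cells had received compound and 17beta-estradiol for 21.5 h at 37 C.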

Sequence of Androgen receptor (Homo sapiens) (P10275 whole entry, looked up): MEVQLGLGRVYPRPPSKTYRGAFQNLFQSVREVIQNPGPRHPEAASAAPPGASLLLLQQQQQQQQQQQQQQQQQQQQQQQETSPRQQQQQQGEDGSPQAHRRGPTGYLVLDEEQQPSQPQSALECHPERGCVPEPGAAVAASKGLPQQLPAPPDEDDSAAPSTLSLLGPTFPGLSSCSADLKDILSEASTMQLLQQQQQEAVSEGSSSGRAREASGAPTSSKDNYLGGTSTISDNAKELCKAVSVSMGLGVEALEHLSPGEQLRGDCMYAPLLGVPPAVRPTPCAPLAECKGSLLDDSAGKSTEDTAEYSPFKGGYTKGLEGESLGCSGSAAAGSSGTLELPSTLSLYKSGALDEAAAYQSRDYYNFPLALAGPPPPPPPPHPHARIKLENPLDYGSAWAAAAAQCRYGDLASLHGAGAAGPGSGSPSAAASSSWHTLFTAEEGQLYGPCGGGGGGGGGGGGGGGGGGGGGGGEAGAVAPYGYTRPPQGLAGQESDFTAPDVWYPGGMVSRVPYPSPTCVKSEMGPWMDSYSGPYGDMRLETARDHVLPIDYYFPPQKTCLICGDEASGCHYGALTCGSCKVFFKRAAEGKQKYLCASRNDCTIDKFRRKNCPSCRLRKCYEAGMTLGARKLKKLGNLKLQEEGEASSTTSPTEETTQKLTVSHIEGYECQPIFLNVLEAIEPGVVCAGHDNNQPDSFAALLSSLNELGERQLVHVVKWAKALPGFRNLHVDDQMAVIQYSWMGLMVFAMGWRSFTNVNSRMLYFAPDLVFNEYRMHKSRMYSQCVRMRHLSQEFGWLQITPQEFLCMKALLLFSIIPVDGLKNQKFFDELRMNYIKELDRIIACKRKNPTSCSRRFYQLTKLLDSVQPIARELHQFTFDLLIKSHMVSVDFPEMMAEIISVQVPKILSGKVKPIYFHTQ
Sequence of Estrogen receptor (Homo sapiens) (P03372 whole entry, looked up): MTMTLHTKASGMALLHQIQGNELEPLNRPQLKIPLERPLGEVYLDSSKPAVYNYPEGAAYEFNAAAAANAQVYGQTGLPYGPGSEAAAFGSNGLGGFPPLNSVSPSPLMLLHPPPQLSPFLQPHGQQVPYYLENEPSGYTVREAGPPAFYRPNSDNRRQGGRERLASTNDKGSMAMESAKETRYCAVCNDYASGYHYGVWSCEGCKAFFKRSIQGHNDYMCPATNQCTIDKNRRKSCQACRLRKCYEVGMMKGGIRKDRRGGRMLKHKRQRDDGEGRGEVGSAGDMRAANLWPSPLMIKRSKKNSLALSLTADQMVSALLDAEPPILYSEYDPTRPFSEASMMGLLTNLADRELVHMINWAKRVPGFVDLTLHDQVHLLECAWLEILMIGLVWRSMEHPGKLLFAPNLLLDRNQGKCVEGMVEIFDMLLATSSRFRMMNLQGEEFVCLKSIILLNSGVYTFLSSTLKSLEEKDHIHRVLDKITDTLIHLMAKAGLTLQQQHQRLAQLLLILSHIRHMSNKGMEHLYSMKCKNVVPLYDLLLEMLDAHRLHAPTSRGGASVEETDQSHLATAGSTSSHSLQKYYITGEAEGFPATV
Sequence of Aromatase (Homo sapiens) (P11511 whole entry, looked up): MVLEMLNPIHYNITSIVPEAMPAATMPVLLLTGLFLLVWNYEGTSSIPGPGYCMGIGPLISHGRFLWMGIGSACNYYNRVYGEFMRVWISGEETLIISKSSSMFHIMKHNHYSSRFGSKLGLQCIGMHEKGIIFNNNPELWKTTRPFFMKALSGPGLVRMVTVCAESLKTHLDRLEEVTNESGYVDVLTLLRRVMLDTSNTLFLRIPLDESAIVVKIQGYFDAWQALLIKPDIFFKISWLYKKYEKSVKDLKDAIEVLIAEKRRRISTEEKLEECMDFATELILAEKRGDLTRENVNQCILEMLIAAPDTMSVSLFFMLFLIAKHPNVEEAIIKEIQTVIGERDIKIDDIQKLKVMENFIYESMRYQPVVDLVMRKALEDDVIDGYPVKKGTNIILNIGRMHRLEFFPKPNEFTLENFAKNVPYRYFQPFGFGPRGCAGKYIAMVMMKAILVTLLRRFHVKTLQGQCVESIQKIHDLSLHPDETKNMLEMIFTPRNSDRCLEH

In the case of [O]=[Bi][O][Bi]=[O], the Potency [1] is reported as “inactive”, the Potency [2] is reported as “inactive” and the Potency [3] is reported as “inactive”. For the same compound, the Potency [4] was “inactive”, the Potency [5] was “inactive” and the Potency [6] was “inactive”. The Potency [7] was “inactive”, the Potency [8] was “inactive” and the Potency [9] was “inactive”. For the same compound, the Potency [10] was “inactive”, the Potency [11] was “inactive” and the Potency [12] was “inactive”. The Potency [13] was “inactive”, the Potency [14] was “inactive” and the Potency (Aromatase (Homo sapiens)) was “inactive”.

In the case of OCCN1CCN(CC/C=C2/c3ccccc3Sc3ccc(Cl)cc32)CC1, the Potency [1] is reported as “inactive”, the Potency [2] is reported as 9.02 µM (active) and the Potency [3] is reported as 11.4 µM (active). For the same compound, the Potency [4] was 11.4 µM (active), the Potency [5] was “inactive” and the Potency [6] was “inactive”. For the same compound, the Potency [7] was “inactive”, the Potency [8] was “inactive” and the Potency [9] was “inactive”. For the same compound, the Potency [10] was 10.1 µM (active), the Potency [11] was 11.4 µM (active) and the Potency [13] was “inactive”. For the same compound, the Potency [14] was “inactive” and the Potency (Aromatase (Homo sapiens)) was “inactive”.

For CC(C(=O)O)c1ccc(C2CCCCC2)c2ccccc12 (stereo not given), the Potency [1] was “inactive”, the Potency [2] was “inactive” and the Potency [3] was “inactive”. The Potency [4] was “inactive”, the Potency [15] was “inactive” and the Potency [10] was “inactive”. For the same compound, the Potency [12] was “inactive”, the Potency [16] was “inactive” and the Potency [13] was “inactive”. For the same compound, the Potency [17] was “inactive”, the Potency [18] was “inactive” and the Potency [19] was “inactive”. The Potency [14] was “inactive”.

In the case of N#Cc1ccc2c(c1)N(CCCN1CCC(O)CC1)c1ccccc1S2, the Potency [1] is reported as “inactive”, the Potency [2] is reported as 18.8 µM (active) and the Potency [3] is reported as 26.6 µM (active). For the same compound, the Potency [4] was 21.1 µM (active), the Potency [7] was “inactive” and the Potency [10] was 9.44 µM (active). For the same compound, the Potency [11] was 21.1 µM (active), the Potency [16] was “inactive” and the Potency [13] was “inactive”. For the same compound, the Potency [17] was “inactive”, the Potency [18] was “inactive” and the Potency [19] was “inactive”. The Potency [14] was “inactive” and the Potency (Aromatase (Homo sapiens)) was “inactive”.

With CCC(=O)O[C@]1(C(=O)CCl)[C@@H](C)C[C@H]2[C@@H]3C[C@H](F)C4=CC(=O)C=C[C@]4(C)[C@@]3(F)[C@@H](O)C[C@@]21C the Potency [1] was “inactive”, the Potency [2] was 11.9 µM (active) and the Potency [3] was 7.5 µM (active). For the same compound, the Potency [4] was 23.7 µM (active), the Potency [15] was “inactive” and the Potency [10] was “inactive”. The Potency [12] was “inactive”, the Potency [13] was “inactive” and the Potency [14] was “inactive”. The Potency (Aromatase (Homo sapiens)) was “inactive”.

With CS(=O)(=O)NC(=O)CCC/C=C\C[C@H]1C(=O)C[C@@H](O)[C@@H]1/C=C/[C@H](O)COc1ccccc1 the Potency [1] was “inactive”, the Potency [2] was “inactive” and the Potency [3] was “inactive”. The Potency [4] was “inactive”, the Potency [8] was “inactive” and the Potency [10] was “inactive”. The Potency [11] was “inactive”, the Potency [12] was “inactive” and the Potency [16] was “inactive”. For the same compound, the Potency [13] was “inactive”, the Potency [17] was “inactive” and the Potency [18] was “inactive”. For the same compound, the Potency (Aromatase (Homo sapiens)) was “inactive”.

With NC(=S)N=Nc1ccc(NN=C(N)N)cc1 the Potency [1] was “inactive”, the Potency [2] was 2.66 µM (active) and the Potency [3] was 5.96 µM (active). For the same compound, the Potency [4] was 5.31 µM (active), the Potency [6] was “inactive” and the Potency [7] was “inactive”. The Potency [8] was 26.6 µM (active), the Potency [9] was 29.8 µM (active) and the Potency [10] was 23.7 µM (active). The Potency [11] was 26.6 µM (active), the Potency [12] was “inactive” and the Potency [13] was “inactive”. The Potency [17] was “inactive”, the Potency [18] was “inactive” and the Potency [19] was “inactive”. The Potency [14] was 26.6 µM (active).
